The record followed here is PubChem BioAssay AID1053117 (Broad Institute, 2014).

Structures are written as SMILES. Potency and affinity values are given separately. Activity calls are given as the source filed them.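 The calls were made as follows: active = compounds lowering cell ATP signal with a fitted half-effect dose at most twice the top valid dose; inconclusive = flat curve with 30 to 70% signal loss, or bad fit; inactive = wrong direction, flat within 30%, or weaker than limit.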

The test is described as follows: viability loss in HEK293 kidney cells – cell-based, cherry-picks, set 5, cytotoxicity control, dose response (AID 1053117).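 Also: more negative means greater loss of ATP signal and more cytotoxicity.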 Conditions: HEK293T viability, CellTiter-Glo ATP luminescence, 72 h; series mostly up to 26 µM.
Consider `Nc1nc(-c2cc3c(cc2Cl)OCCO3)cs1`, for which the molecule was classed as inactive.
Take `C[C@@H]1CN([C@@H](C)CO)C(=O)c2cccc(NC(=O)Nc3ccc(C(F)(F)F)cc3)c2O[C@H]1CN(C)C(=O)Nc1cccc2ccccc12`: the outcome was inactive.
For `O=C(Nc1ccccc1F)N1C[C@H]2[C@@H](c3ccccc31)[C@H](CO)N2C(=O)C1CC1`, the molecule was called inactive.
As for `COc1cccc(CN2CCN(C(=O)c3ccc(-c4ccccc4)cc3)CC2)c1OC`, the call was inactive.
For `Cn1cc([N+](=O)[O-])c(C(=O)Nc2cc(Oc3ccccc3)cc([N+](=O)[O-])c2)n1`, the molecule was classed as inactive.
For `COC(=O)C[C@H]1CC[C@H]2[C@@H](COc3ccc(NC(=O)Cc4cccs4)cc3C(=O)N2C)O1` the value was “inactive”; for `C[C@@H]1CN([C@H](C)CO)C(=O)c2cc(-c3ccccc3)cnc2O[C@H]1CN(C)Cc1ccccc1`, “inactive”; for `C[C@H](O)C#Cc1ccc2c(c1)O[C@@H](CN(C)C)[C@H](C)CN([C@@H](C)CO)S2(=O)=O`, “inactive”.
As to `CN(C)c1ccc(-c2ccnc3c2CC(C)(C(=O)NCC2CC2)O3)cc1` (stereo not given), the call was inactive.
With `CCCc1cc(C(=O)OC)c(NC(=O)CCC(=O)O)s1`, the molecule was called inactive.
The same measure for `COc1cccc(CNC(=O)CCc2nnc3ccc(NCCCN4CCCC4=O)nn23)c1`: “inactive”; for `C[C@H]1CN([C@@H](C)CO)C(=O)c2cc(-c3ccccc3)cnc2O[C@@H]1CN(C)Cc1ccccc1`: “inactive”; for `NC(=O)C1=C[C@H](c2coc3ccccc3c2=O)C[C@H](OCCCCO)O1`: “inactive”.
Turning to `O=C(CC1Nc2ccccc2NC1=O)Nc1ccc2c(c1)OCO2` (stereo not given), the result was inactive.
The same measure for `C[C@@H]1CN([C@H](C)CO)C(=O)c2cccc(NC(=O)Nc3ccc(C(F)(F)F)cc3)c2O[C@H]1CN(C)C(=O)Nc1cccc2ccccc12`: “inactive”.
Consider `COC(=O)C[C@H]1CC[C@@H]2[C@H](COc3ccc(NC(=O)Cc4cccs4)cc3C(=O)N2C)O1`, for which the result was inactive.
On to `C[C@H](O)C#Cc1ccc2c(c1)O[C@@H](CN(C)C)[C@H](C)CN([C@H](C)CO)S2(=O)=O`, for which the outcome was inactive.
For `COC(=O)C[C@H]1CC[C@H]2[C@H](COc3ccc(NC(=O)Cc4cccs4)cc3C(=O)N2C)O1`, the molecule was called inactive.
Take `C[C@@H]1CN([C@@H](C)CO)C(=O)c2cc(-c3ccccc3)cnc2O[C@H]1CN(C)C(=O)c1cccc(F)c1`: the outcome was inactive.
On to `O=S(=O)(c1ccccc1F)N1CC[C@@H]2[C@H](CO)Nc3ccc(-c4cccc(F)c4)cc3[C@@H]21`, for which the outcome was inactive.
